# Experimental data reported in PubChem BioAssay AID485272 (The Scripps Research Institute Molecular Screening Center, 2010).
# Hit rate of the full screen: of about 330,000 compounds, about 1,300 (0.39%) were called active. The sample holds actives, similar compounds and a random draw of the others, so the mix is not that of the screen. Unmarked numbers belong to inactive results.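 How the source made its calls: active means percent inhibition above a cutoff equal to the mean of all tested compounds plus 3 SD (cut at about 15% in these data); inactive means the rest.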
# Target: Protein-arginine deiminase type-4 (Homo sapiens) (UniProt Q9UM07)
# Sequence (Q9UM07 whole entry, looked up): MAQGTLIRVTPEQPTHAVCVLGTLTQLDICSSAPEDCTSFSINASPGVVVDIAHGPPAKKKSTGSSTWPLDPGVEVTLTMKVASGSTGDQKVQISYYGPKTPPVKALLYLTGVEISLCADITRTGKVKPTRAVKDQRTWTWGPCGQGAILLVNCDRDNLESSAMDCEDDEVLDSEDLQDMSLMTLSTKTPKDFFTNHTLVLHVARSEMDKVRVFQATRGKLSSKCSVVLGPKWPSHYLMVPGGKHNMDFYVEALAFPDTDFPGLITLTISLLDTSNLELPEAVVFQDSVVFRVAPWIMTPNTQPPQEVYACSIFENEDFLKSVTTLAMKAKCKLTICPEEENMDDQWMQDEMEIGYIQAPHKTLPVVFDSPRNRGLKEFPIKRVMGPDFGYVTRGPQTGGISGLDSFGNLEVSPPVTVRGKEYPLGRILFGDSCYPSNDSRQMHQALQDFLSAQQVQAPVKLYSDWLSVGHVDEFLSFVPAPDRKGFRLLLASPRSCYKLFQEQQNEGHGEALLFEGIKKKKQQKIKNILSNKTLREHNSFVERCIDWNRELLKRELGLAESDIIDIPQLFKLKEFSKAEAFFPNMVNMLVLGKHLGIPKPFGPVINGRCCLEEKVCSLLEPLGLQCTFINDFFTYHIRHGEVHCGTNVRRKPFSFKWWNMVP
# Experiment: human PAD4 inhibitors, primary screen, biochemical, fluorescence polarization, 1536-well format (AID 485272);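 further: 0% = PAD4 with RCA probe and DMSO and 100% = probe without PAD4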
# Settings: recombinant PAD4, RCA probe fluorescence polarization; at 6.36 µM; stronger effect = higher value
row,SMILES,inhibition
1,O=C(Nc1ccccc1Cl)/C(Cl)=C(\Cl)S(=O)c1ccccc1 (stereo not given),16.5% (active)
2,O=C(COc1cccnc1[N+](=O)[O-])Nc1ccc(Cl)cc1F,-3.69%
3,C=CCN(C(=O)Nc1ccc2c(c1)nc(C)n2C)c1ccccc1,2.79%
4,Cn1c(SCC(=O)Nc2nccs2)nnc1-c1cccnc1,0.78%
5,COC(=O)CCCC1=CC2=CC(=O)C(C)(OC(=O)c3cccs3)C(=O)C2=CN1CC1CC1 (stereo not given),18.5% (active)
6,Cc1ccc(N=C2NC(=O)c3cccc([N+](=O)[O-])c32)cc1,-1.46%
7,Cc1nn(C)cc1C(=O)c1ccccc1,-3.44%
8,Cc1ccc(S(=O)(=O)N(CC(=O)Nc2cccnc2)c2ccc(Br)cc2)cc1,1.31%
9,Cc1ccc(NC(=O)Nc2ccc3oc(C)nc3c2)cc1,-0.57%
10,O=C1COc2ccc(S(=O)(=O)Nc3ccc(OC(F)(F)F)cc3)cc2N1,-0.73%
11,Oc1ccc(N=Cc2sc3ccccc3c2Cl)cc1,19.9% (active)
12,CCCCNC(=S)NNC(=O)c1cc(C)on1,-2.6%
13,CC(=O)Nc1ccc(N2C(=O)CCC2=O)cc1C,1.44%
14,COc1ccc(N(CC(=O)NC2CCCCCCC2)S(=O)(=O)c2c(C)nn(C)c2C)cc1,-21.2%
15,CNC(=O)c1ccsc1NC(=O)c1ccc(S(=O)(=O)N2CCOCC2)cc1,-4.29%
16,CCC(CO)Oc1cc(NC(=O)c2cccc(F)c2)c2ncn(C(C)C)c2c1 (stereo not given),3.9%
17,OC1CSc2nc3ccccc3n2C1 (stereo not given),-1.87%
18,COc1cc(C(F)(F)F)nc2c(Br)c(C(C)(C)C)nn12,-1.55%
19,COc1ccc([C@H]2CC(=O)C=C(c3ccc(CO)cc3)C2)cc1,1.09%
20,CC(C)C(NC(=O)c1ccc(Cl)cc1)C(=O)O (stereo not given),33.2% (active)
21,O=S(=O)(Cc1nnnn1-c1ccc(Br)cc1)c1ccc(F)cc1,-0.08%
22,O=c1oc2ccc(C#CC3(O)CCCCC3)cc2cc1-n1cc(-c2ccsc2)nn1,2.6%
23,Cc1cc(O)ccc1-c1cnc2ccccc2n1,28.5% (active)
24,O=C(O)C1=NN(c2c(F)c(F)cc(F)c2F)C(=O)CC1,0.4%

row,SMILES,inhibition
1,CCOC(=O)c1cc(NC(=O)SCC(=O)O)c(C)nc1C,2.33%
2,O=C(CN1CCCCCC1)Nc1ccc(Br)cc1[N+](=O)[O-],0.42%
3,COCCN1C=C2C(=O)C(C)(OC(=O)C3CCCC3)C(=O)C=C2C=C1c1ccsc1 (stereo not given),17.8% (active)
4,Cc1nn(C)cc1N1C(=O)c2cccc3c(N)ccc(c23)C1=O,26.9% (active)
5,O=c1[nH]n(-c2ccc([N+](=O)[O-])cc2)c(=O)c2ccccc12,31.3% (active)
6,Cc1cc(=O)[nH]c(SCc2cccc(F)c2)n1,3.23%
7,CC(C)(C)NC(=O)NC(=O)COC(=O)C1(C)CC1(Cl)Cl (stereo not given),-0.93%
8,COc1cccc(N2CC(NS(=O)(=O)c3cccs3)CC2=O)c1 (stereo not given),-3.8%
9,O=C(Cn1c2[n+](c3ccc(C(F)(F)F)cc31)CCCCC2)Nc1c(F)cccc1F,-5.07%
10,CC(NC(=O)c1cc(=O)[nH]c2ccccc12)c1ccc(F)cc1F (stereo not given),-7%
11,CC(=O)Oc1cccc(N2C(=O)CC(Nc3ccc(N4CCOCC4)cc3)C2=O)c1 (stereo not given),37.4% (active)
12,COc1ccc(CCNS(=O)(=O)c2ccc(Cl)s2)cc1OC,-2.69%
13,COC(=O)c1cc2c(N)c(C(=O)c3ccc(Cl)cc3)sc2nc1C(OC)OC,0.06%
14,Oc1c(C=Nc2cccc3nsnc23)ccc2ccccc12,39.1% (active)
15,CCc1ccc(NC(=O)NC(C)c2ccc3c(c2)OCO3)cc1 (stereo not given),-1.12%
16,Cc1nn(C)c(C)c1NS(=O)(=O)c1ccc(OC(F)(F)F)cc1,-4.79%
17,COc1ccc(C(=O)Nc2nc(-c3ccc(S(=O)(=O)N4CCOCC4)cc3)cs2)cc1,17.5% (active)
18,Cc1nnsc1S(=O)(=O)Cc1ccccc1Cl,-3.79%
19,COc1cccc(NC(=O)NCCN2CCCCC2)c1,-0.52%
20,COc1ccc([C@@H]2[C@@H]3C(=O)N(C(C)(C)C)C(=O)[C@@H]3[C@]3(Cc4ccccc4)C(=O)N(c4cccc(Br)c4)C(=O)N23)cc1,0.18%
21,Cc1ccc(F)cc1NC(=O)Cc1nn(C)c(=O)c2ccccc12,-6.33%
22,COc1ccc(S(=O)(=O)N2CCOCC2)cc1NC(=O)CSc1nnc(NC2CC2)s1,-2.8%
23,CCOc1ccc(N=C2NC(=O)S/C2=C\c2ccc(O)cc2)cc1,-1.95%
24,Cc1nn(-c2ccccc2)c(C)c1NC(=O)CCl,1.95%

row,SMILES,inhibition
1,COc1cnn(-c2ccc([N+](=O)[O-])cc2)c(=O)c1Cl,3.88%
2,Cn1cccc1/C=C1\SC(=S)N(NC(=O)c2ccc(Cl)cc2)C1=O,-18.5%
3,CCOC(=O)c1ccc(NNC(C)=O)c([N+](=O)[O-])c1,-2.2%
4,O=C(NCCc1ccc(F)cc1)c1n[nH]c2ccccc12,-0.12%
5,COc1cc(/C=C2/C(=O)NN(c3cccc(Cl)c3)C2=O)cc(Br)c1O,-6.98%
6,O=C(CN1CCCCCC1)Nc1ccc(Cl)cc1F,-5.26%
7,CCOc1ccc(S(=O)(=O)N2CCC(C(=O)NCc3ccccn3)CC2)cc1Cl,-2.62%
8,COc1ccc(CCn2ccc(O)c(Cc3ccc(Cl)cc3Cl)c2=O)cc1OC,2.71%
9,Cc1ccc(-c2cc(C(=O)NCc3cn(C)nc3C)c3cc(Br)ccc3n2)cc1,2.48%
10,COc1ccc(C(=O)NCc2ccccc2C)cc1S(=O)(=O)NC1CCCC1,1.48%
11,CCCCC[C@@H]1C=C(C(=O)O)[C@H](c2ccc(C#N)cc2)N1S(=O)(=O)c1ccc(C)cc1,0.94%
12,CO[C@H]1[C@@H]2C=CO[C@@H](O[C@H]3O[C@@H](CO)[C@H](O)[C@@H](O)[C@@H]3O)[C@@H]2[C@@]2(CO)O[C@@H]12,1.64%
13,CC(C)CNC(=O)C(=O)Nc1ccc(N(C)C)cc1,-0.08%
14,CC(C)c1nc(CNC(=O)CC2C(=O)NCCN2Cc2ccoc2)cs1 (stereo not given),5.06%
15,CC(=O)c1cccc(NC(=O)N2CCCC2C(=O)NCCC(C)C)c1 (stereo not given),-0.58%
16,O=C(O)c1ccc(COc2c(F)c(F)cc(F)c2F)o1,-4.92%
17,COc1ccc(-n2c(C)cc(C(=O)CN3C(=O)NC4(CCc5ccccc54)C3=O)c2C)cc1 (stereo not given),1.38%
18,O=C(c1ccc(F)c(S(=O)(=O)N2CCOCC2)c1)N(CCc1ccccc1)Cc1ccccc1,-3.27%
19,O=C(Nc1ccc2oc(-c3ccccc3F)nc2c1)c1ccco1,-5.36%
20,CN1c2ccc(C=O)c3c(C=O)ccc(c23)N(C)C1(C)C,54.5% (active)
21,Cc1ccc(-c2nn(-c3ccccc3)cc2/C=C2\SC(=S)N(CCCCCC(=O)O)C2=O)o1,-0.43%
22,CCOc1ccc(S(=O)(=O)N2CCN=C2Cc2ccccc2)cc1C,0.37%
23,Cc1cc(C)n(-c2nnc(C)n2NC(=O)c2cccc(Cl)c2)n1,-3.56%
24,CCC(CO)Oc1cc(NC(=O)c2ccc(Cl)cc2)c2ncn(C(C)C)c2c1 (stereo not given),-2.59%

row,SMILES,inhibition
1,C=CCN1C2CCCC1CC(NC(=S)Nc1cccc(OC)c1)C2 (stereo not given),3.98%
2,COc1cccc(-c2nc(CS(=O)CC(=O)NCc3ccc(F)cc3)c(C)o2)c1 (stereo not given),0.77%
3,O=C(NCCCO)c1cc2c([nH]c3ccccc32)c(-c2ccc(F)cc2)n1,35.7% (active)
4,CCC(CO)Oc1cc(NC(=O)c2cccc3ccccc23)c2ncn(C(C)C)c2c1 (stereo not given),-7.37%
5,COc1ccc(C)cc1Nc1nc(C)nc2c1oc1ccccc12,1.33%
6,CC(C)C(C)(C#N)NC(=O)CSc1nncn1-c1ccccc1 (stereo not given),-0.3%
7,COc1ccccc1C1C(C#N)=C(N)Oc2c1c(-c1ccccc1)nn2-c1ccccc1 (stereo not given),33.4% (active)
8,COC(=O)c1ccc(NC(=O)CSc2nncc3ccc(OC)c(OC)c23)cc1,26.1% (active)
9,COc1cccc(NC(=O)C2c3cc(OC)c(OC)cc3C(=O)N(C)C2c2cccnc2)c1 (stereo not given),69.3% (active)
10,CCc1ccc2c(c1)C1(NN=C(c3ccccc3)S1)C(=O)N2 (stereo not given),-9.11%
11,Cc1ccc(C(NC(=O)N2CCCC2)C(Cl)(Cl)Cl)cc1F (stereo not given),0.88%
12,COCCCNC(NC(=O)c1ccc(C)cc1)C(Cl)(Cl)Cl (stereo not given),-2.56%
13,O=C(CSc1nc2ccccc2c(=O)n1Cc1ccc(F)cc1)NCC1CCCO1 (stereo not given),-1.2%
14,CC(C)CC(=O)N1CCC(O)(CS(=O)(=O)Cc2ccccc2)CC1,-3.05%
15,CCOCC(=O)NCc1ccc2c(c1)cc(C)n2C,6.21%
16,C/C(=N\NC(=O)c1ccoc1C)c1ccccc1O,-6.31%
17,COc1ccccc1OCCC(=O)OCC(=O)NC(=O)NC(C)(C)C,6.96%
18,Oc1ccc(-c2[nH]ncc2-c2nc3ccccc3s2)c(O)c1,3.22%
19,CN(C)N1C(N)=C(C#N)C(c2ccc(Br)cc2)C2=C1CCCC2=O (stereo not given),-7.04%
20,CC(=O)c1ccc(S(=O)(=O)NCc2nnnn2-c2ccccc2)cc1,7.61%
21,CCOc1ccc(S(=O)(=O)n2ccnc2)c2ccccc12,3.78%
22,CC(=O)N(c1ccc2oc(=O)sc2c1)S(=O)(=O)c1ccc(C)cc1,19.6% (active)
23,COc1ccc(NC(=O)CSc2nc3ccccc3c(=O)n2C)cc1,-0.44%
